# Measurements as given in ChEMBL document CHEMBL5606460, “ASAP - DENV-2 NS2B-NS3 protease fluorescence single point” (2024).
# In all, about 2,000 compounds went through this assay and about 110 (5.5%) showed an effect of 50% or more. The list comes from a sample in which strong results are over-represented; it also holds similar structures and randomly drawn compounds.
# Target: Genome polyprotein (dengue virus type 2) (UniProt P29990)
# [1] = Thailand/16681/1984, Concentration 25.0 uM, Number of replicates 1.0
structure (smiles),measurement,setting,value
Cc1cc(CO)c2cccc(Nc3cc(C)on3)c2n1,inhibition,"Thailand/16681/1984, Concentration 49.95 uM, Number of replicates 2.0, Standard deviation 1.3194982141200182 %",1.66%
same,inhibition,"Thailand/16681/1984, Concentration 99.9 uM, Number of replicates 2.0, Standard deviation 1.2714193652686099 %",2.71%
Cc1cc(CO)c2cccc(Cc3ccccc3NC(=O)[C@@H](N)CC(N)=O)c2n1,inhibition,"Thailand/16681/1984, Concentration 49.95 uM, Number of replicates 2.0, Standard deviation 0.9388389208439332 %",28.9%
same,inhibition,"Thailand/16681/1984, Concentration 99.9 uM, Number of replicates 2.0, Standard deviation 1.1783962129832455 %",59.7%
Cc1cc(CO)c2cccc(NC(=O)[C@@H](N)CC(N)=O)c2n1,inhibition,"Thailand/16681/1984, Concentration 49.95 uM, Number of replicates 2.0, Standard deviation 1.8295341709834483 %",-3.67%
same,inhibition,"Thailand/16681/1984, Concentration 99.9 uM, Number of replicates 2.0, Standard deviation 6.049352845396267 %",-1.2%
Cc1cc(CO)c2cccc(NC(=O)COc3cccc(CN)c3)c2n1,inhibition,"Thailand/16681/1984, Concentration 49.95 uM, Number of replicates 2.0, Standard deviation 1.546456211659181 %",9.18%
same,inhibition,"Thailand/16681/1984, Concentration 99.9 uM, Number of replicates 2.0, Standard deviation 0.8863913825569767 %",7.18%
Cc1cc(Cl)c2cccc(NC(=O)[C@@H]3CCCC[C@H]3N)c2n1,inhibition,"Thailand/16681/1984, Concentration 99.9 uM, Number of replicates 2.0, Standard deviation 1.2808103574664134 %",-9.95%
Cc1cc(CO)c2cccc(Cc3ccccc3NC(=O)[C@H](N)CCO)c2n1,inhibition,"Thailand/16681/1984, Concentration 49.95 uM, Number of replicates 2.0, Standard deviation 1.1804730410904682 %",-2.49%
same,inhibition,"Thailand/16681/1984, Concentration 99.9 uM, Number of replicates 2.0, Standard deviation 1.1029287785847963 %",-0.758%
Cc1cc(Cl)c2cccc(NC(=O)CCN)c2n1,inhibition,"Thailand/16681/1984, Concentration 49.95 uM, Number of replicates 2.0, Standard deviation 0.0008200090846279543 %",99.2%
same,inhibition,"Thailand/16681/1984, Concentration 99.9 uM, Number of replicates 2.0, Standard deviation 0.04112992935002318 %",98.9%
Cc1nc(Cl)c(NC(=O)C2CCN(c3ccc(C=O)cc3)CC2)c(Cl)n1,inhibition,[1],12.8%
CC(C)(CO)NC(=O)c1cc(Cl)cc(NC(=O)Cn2cnccc2=O)c1,inhibition,"Thailand/16681/1984, Concentration 49.5 uM, Number of replicates 2.0, Standard deviation 0.3718016272993385 %",-3.9%
same,inhibition,"Thailand/16681/1984, Concentration 99.01 uM, Number of replicates 2.0, Standard deviation 1.0416819516575477 %",-5.97%
same,inhibition,"Thailand/16681/1984, Concentration 198.0 uM, Number of replicates 2.0, Standard deviation 1.29652000519297 %",-5.4%
O=Cc1ccc(N2CCC(C(=O)N3CCN(C(=O)C(F)(F)F)CC3)CC2)cc1,inhibition,[1],8.59%
Cc1n[nH]c(CC(=O)N2CCC[C@H](n3cnc(C(N)=O)n3)C2)n1,inhibition,"Thailand/16681/1984, Concentration 49.5 uM, Number of replicates 2.0, Standard deviation 0.8615620840433298 %",-1.22%
same,inhibition,"Thailand/16681/1984, Concentration 99.01 uM, Number of replicates 2.0, Standard deviation 0.2938998370290156 %",-1.99%
same,inhibition,"Thailand/16681/1984, Concentration 198.0 uM, Number of replicates 2.0, Standard deviation 1.103757347430939 %",-0.94%
Cn1cc(NC(=O)c2ccccc2C(F)(F)F)c(-c2cnn(C)n2)n1,inhibition,"Thailand/16681/1984, Concentration 49.5 uM, Number of replicates 2.0, Standard deviation 0.32036291597833877 %",-2.97%
same,inhibition,"Thailand/16681/1984, Concentration 99.01 uM, Number of replicates 2.0, Standard deviation 1.175972600606475 %",-3.46%
same,inhibition,"Thailand/16681/1984, Concentration 198.0 uM, Number of replicates 2.0, Standard deviation 1.0582279614459547 %",-3.2%
O=Cc1ccc(N2CCC(C(=O)Nc3ccc4scnc4c3)CC2)cc1,inhibition,[1],13%
O[C@]1(C(F)(F)F)CC[C@H](CNCc2nnc3ccccn23)CC1,inhibition,"Thailand/16681/1984, Concentration 49.5 uM, Number of replicates 2.0, Standard deviation 2.244095461971029 %",4.51%
same,inhibition,"Thailand/16681/1984, Concentration 99.01 uM, Number of replicates 2.0, Standard deviation 1.4092400656614155 %",4.61%
same,inhibition,"Thailand/16681/1984, Concentration 198.0 uM, Number of replicates 2.0, Standard deviation 2.783814769891106 %",1.75%
CCc1nc([C@@H](C)NC(=O)c2ccc(O)c(NC(=O)c3ccncc3F)c2C)n[nH]1,inhibition,"Thailand/16681/1984, Concentration 49.5 uM, Number of replicates 2.0, Standard deviation 0.640305880758115 %",-3.94%
same,inhibition,"Thailand/16681/1984, Concentration 99.01 uM, Number of replicates 2.0, Standard deviation 0.7647439452243474 %",-3.61%
same,inhibition,"Thailand/16681/1984, Concentration 198.0 uM, Number of replicates 2.0, Standard deviation 1.5490355987880475 %",-3.27%
Cc1cn2nnc(C(=O)N[C@H]3CCCCn4c3n[nH]c4=O)c2c(=O)[nH]1,inhibition,"Thailand/16681/1984, Concentration 49.5 uM, Number of replicates 2.0, Standard deviation 0.2359641679366373 %",-0.501%
same,inhibition,"Thailand/16681/1984, Concentration 99.01 uM, Number of replicates 2.0, Standard deviation 0.10523355791430405 %",-0.563%
same,inhibition,"Thailand/16681/1984, Concentration 198.0 uM, Number of replicates 2.0, Standard deviation 0.06258385535382655 %",-1.4%
O=Cc1ccc(N2CCC(C(=O)Nc3nnc(C(F)(F)F)s3)CC2)cc1,inhibition,[1],12.7%
O=Cc1ccc(N2CCC(C(=O)N3CCNC(=O)C34CCCCC4)CC2)cc1,inhibition,[1],13.7%
CCCCN(Cc1ccc(F)cc1)C(=O)C1CCN(c2ccc(C=O)cc2)CC1,inhibition,[1],16.4%
COc1cc(C(=O)Nc2cnc3ccccc3c2)nc(N2CCNCC2)n1,inhibition,"Thailand/16681/1984, Concentration 49.5 uM, Number of replicates 2.0, Standard deviation 9.540542197549359 %",4.46%
same,inhibition,"Thailand/16681/1984, Concentration 99.01 uM, Number of replicates 2.0, Standard deviation 4.349736840709832 %",6.31%
same,inhibition,"Thailand/16681/1984, Concentration 198.0 uM, Number of replicates 2.0, Standard deviation 5.514135579540427 %",7.41%
O=Cc1ccc(N2CCC(C(=O)N3CCCN(c4ccc(C(F)(F)F)cn4)CC3)CC2)cc1,inhibition,[1],9.22%
Cc1cc(CO)c2cccc(Cc3cccc(NC(=O)c4cc(C(=O)O)[nH]n4)c3)c2n1,inhibition,"Thailand/16681/1984, Concentration 49.95 uM, Number of replicates 2.0, Standard deviation 0.024232414845035546 %",4.13%
same,inhibition,"Thailand/16681/1984, Concentration 99.9 uM, Number of replicates 2.0, Standard deviation 0.7422093740247248 %",7.91%
COCc1cc(-c2ccccc2C(=O)Nc2cnn(C)c2)ccn1,inhibition,"Thailand/16681/1984, Concentration 49.5 uM, Number of replicates 2.0, Standard deviation 1.4111132401966338 %",-5.45%
same,inhibition,"Thailand/16681/1984, Concentration 99.01 uM, Number of replicates 2.0, Standard deviation 1.6255328031848963 %",-5.34%
same,inhibition,"Thailand/16681/1984, Concentration 198.0 uM, Number of replicates 2.0, Standard deviation 0.730186058256325 %",-4.12%
O=Cc1ccc(N2CCC(C(=O)NCC(=O)Nc3ccc(F)c(F)c3)CC2)cc1,inhibition,[1],14.1%
